The record followed here is PubChem BioAssay.

Broadly, the viability is a read-out of living cells in per cent, often relative to untreated cells. Usually inhibition stands for the drop in the measured response relative to a control, in per cent. One may read the remaining activity as the signal under treatment as a percentage of the control signal.

Assay [1] in a line: P. berghei load reduction in hepatocytes – cell-based, HepG2, luciferase luminescence, HepG2 viability, primary screen (AID 624349; in the data active = parasite load remaining mostly below about 12%, no sharp cut-off; inactive = mostly above about 10%;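 note: 100% = mean of DMSO negative control wells on the same plate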). To be noted: P. berghei liver stage in HepG2, luciferase luminescence, concentration not given here; parasite load remaining: stronger effect = lower value; viability: measured here: HepG2 viability without parasites.
Assay [2] is described as follows: EMT-state selective cytotoxicity in co-culture – imaging, PC-3E GFP, TEM4-18 mCherry, primary screen (AID 1345086).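 For all read-outs here: cells exposed to compound for 72 h before imaging.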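 For red/green cell ratio (normalised): normalised mesenchymal count divided by normalised epithelial count so high means epithelial killing.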 To be noted: PC-3E GFP / TEM4-18 mCherry co-culture, imaging cell counts, at 1 µM; for red/green cell ratio (normalised): actives lie on both sides.
For assay [3], the system named is Aerobactin synthetase IucA (Klebsiella pneumoniae hvKP1). Nature of the assay: IucA enzyme inhibition, primary screen, biochemical, Spectrum library (AID 1346200; call rule not given here;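 note: 100% = wells without compound and 0% = wells lacking enzyme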). To be noted: malachite green pyrophosphate, A620, at 8 µM, stronger effect = lower value.
Assay [4] in a line: blockers of polyQ-driven CASP3 activation – cell-based (AID 1583). To be noted: polyglutamine-induced caspase-3 activation, cell assay; stronger effect = higher value;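 tested at 10 µM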.
Assay [5] in a line: yeast 75Q aggregation reduction – 75Q-TubU reporter (AID 1593). To be noted: Yeast 75Q polyglutamine aggregation reporter.
A short description of assay [6]: restoration of touch response, mutant HTT neurons – whole organism, C. elegans mechanosensory neurons, N-terminal huntingtin (AID 1599). To be noted: C. elegans polyQ-huntingtin mechanosensory neurons, stronger effect = higher value.
The nature of assay [7]: blockers of cytochrome c efflux from mitochondria – biochemical, purified mitochondria (AID 1603).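 Note: mouse liver mitochondria challenged with calcium chloride; signal normalized to the plate average as 100%.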 To be noted: stronger effect = lower value.
A short description of assay [8]: polyglutamine aggregate formation blockers (AID 1604). To be noted: polyglutamine-induced protein aggregation inhibition assay; stronger effect = higher value; tested at 2.5 µM.
Assay [9] can be described thus: glutamate transport activators, MN-1 cells, MN-1 cell line (AID 1612).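 Note: tested at 1 µM final; 0% = mean of DMSO vehicle wells on each plate; positive means more glutamate uptake than control and negative means less.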 To be noted: MN-1 motor neuron cells, stronger effect = higher value.
Assay [10] in a line: 75Q-TubH aggregate inhibition, S. cerevisiae, yeast (AID 1616). To be noted: S. cerevisiae 75Q-TubH polyglutamine aggregation suppression; stronger effect = higher value.
A short description of assay [11]: viability loss with induced miR-34 in A549 – imaging, A549 dox-inducible miR-34, nuclei and caspase counts, primary screen (AID 1347080;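 active = compounds whose cell count with miR-34 switched on is under 0.7 times the count with it off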). To be noted: A549 miR-34 inducible, Hoechst nuclei count, 48 h.
For assay [12], the target named is Mitogen-activated protein kinase 7 (Homo sapiens) (UniProt Q13164). The assay is described as follows: Gal4-ERK5 driven luciferase induction – cell-based, HTS, primary screen (AID 1508626;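 active = luciferase signal above three times the same-plate solvent-only control wells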;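 note: luciferase driven by Gal4-ERK5 fusion binding five Gal4 sites before minimal TATA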). To be noted: HeLa Gal4-ERK5 transactivation, 18 h, at 5 µM, stronger effect = higher value.
Assay [13] in a line: compounds altering circadian rhythm period length – cell-based, LOPAC library, luminescence reporter (AID 2774; call rule not given here;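 note: values are relative to mean of DMSO wells on each plate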). To be noted: circadian reporter cells, at 7 µM, actives lie on both sides.
The test system of assay [14] is Hepatitis C virus NS3 helicase. The assay is described as follows: blockers of NS3h binding to ssDNA – biochemical, fluorescence polarization, LOPAC1280 library, primary screen (AID 687035; in the data active = inhibition above about 37%). To be noted: Purified HCV NS3 helicase, Cy5-dT15 ssDNA binding fluorescence polarization; stronger effect = higher value; concentration not given here. (In general: Fluorescence polarisation rises when a labelled molecule tumbles more slowly, as on binding a larger partner.)

Assay [15] is described as follows: compounds altering Cy5-DNA-NS3h complex signal – biochemical, LOPAC1280, artefact control for HCV NS3 helicase inhibitor project (AID 687037; call rule not given here). To be noted: Cy5-DNA-NS3h complex fluorescence interference counterscreen. (Counterscreens check selectivity or assay interference.)
The subject of assay [16] is Aerobactin synthetase IucA (Klebsiella pneumoniae, hypervirulent). Nature of the assay: biochemical IucA inhibition screen of LOPAC library by absorbance (AID 1346212; call rule not given here;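 note: 100% = no compound wells and 0% = no enzyme wells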). To be noted: IucA enzyme assay, absorbance (OD) readout; stronger effect = lower value;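 tested at 8 µM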.
Assay [17] is described as follows: blockers of cellular phospholipid synthesis – cell-based, LOPAC library, screen 4, primary screen (AID 1347384; call rule not given here). To be noted: animal cells, phospholipid biosynthesis inhibition screen; at 10 µM.
Assay [18] can be described thus: galactose survival enhancers in mitochondrial complex I cybrids – cell-based, galactose medium, ATP luminescence, primary screen (AID 1645843;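 active = z-score of at least 1.8 in each of two replicates, scored against plate mean and spread of sample wells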;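 note: positive z means more ATP and so rescue of galactose-driven cybrid death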). To be noted: complex I mutant cybrid cells, 72 h, stronger effect = higher value.
A short description of assay [19]: MELAS cybrid and Rieske KO viability enhancers – cell-based, MELAS cybrids, Rieske KO mouse fibroblasts, CellTiter-Glo, primary screen (AID 1508586;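 active = mean z-score across replicates of 1.96 or higher in either the MELAS or the Rieske mutant cell line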;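 note: z relative to plate mean and SD of compound and empty wells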). To be noted: low glucose. Background: ATP-based viability assays read luminescence as a measure of living cells.
[20] abbreviates: measured here: epithelial PC-3E GFP cell survival.
Setting [21] is: measured here: mesenchymal TEM4-18 mCherry cell survival.
Where [22] appears, read: measured here: relative caspase fold change +Dox/-Dox.
The mark [23] stands for this setting: measured here: total cells with miR-34 induction, stronger effect = lower value.
Setting [24] is: measured here: total cells without miR-34 induction.
Setting [25] is: counts scaled to control wells, 1 = unselective.

For some of these results: Entries with a potency or affinity are not part of this list. Calls of active or inactive are those of the source.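 Rule for the calls, unless noted: active = compounds killing one labelled cell type while sparing the other, by normalised counts and ratio limits, not self-fluorescent; inactive = the rest.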

Sequence of Mitogen-activated protein kinase 7 (Homo sapiens) (Q13164 whole entry, looked up, the tested form may be a part): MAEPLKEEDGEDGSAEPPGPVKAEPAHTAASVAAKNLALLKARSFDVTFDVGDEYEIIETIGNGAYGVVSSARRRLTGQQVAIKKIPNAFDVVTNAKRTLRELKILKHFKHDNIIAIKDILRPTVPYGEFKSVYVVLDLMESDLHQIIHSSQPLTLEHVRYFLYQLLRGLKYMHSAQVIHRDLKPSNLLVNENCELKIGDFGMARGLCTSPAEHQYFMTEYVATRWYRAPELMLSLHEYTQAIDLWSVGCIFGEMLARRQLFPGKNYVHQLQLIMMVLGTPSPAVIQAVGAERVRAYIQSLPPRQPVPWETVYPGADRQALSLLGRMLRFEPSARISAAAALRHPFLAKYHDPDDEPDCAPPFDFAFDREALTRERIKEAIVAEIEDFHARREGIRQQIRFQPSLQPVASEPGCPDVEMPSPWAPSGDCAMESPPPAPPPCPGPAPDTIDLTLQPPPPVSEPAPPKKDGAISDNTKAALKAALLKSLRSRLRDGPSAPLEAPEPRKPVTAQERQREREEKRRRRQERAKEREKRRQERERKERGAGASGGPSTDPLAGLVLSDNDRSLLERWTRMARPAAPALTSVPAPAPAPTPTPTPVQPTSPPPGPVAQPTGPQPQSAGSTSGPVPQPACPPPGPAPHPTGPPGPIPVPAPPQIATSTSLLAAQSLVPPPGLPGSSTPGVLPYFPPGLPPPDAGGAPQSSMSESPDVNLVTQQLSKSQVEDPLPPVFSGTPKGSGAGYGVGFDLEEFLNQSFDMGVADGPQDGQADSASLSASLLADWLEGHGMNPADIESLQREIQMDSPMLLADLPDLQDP

As to `CC(=O)O[C@H]1CC[C@@]2(C)C(=CCC3C2CC[C@]2(C)C(=O)CCC32)C1` (some centres undefined), the parasite load remaining in [1] is 162% (inactive). For the same compound, the viability in assay [1] stood at 84.8%. In assay [2], the red/green cell ratio (normalised) was 0.81 (inactive). In addition, the values for the normalised cell number in assay [2] (setting [20]) and in assay [2] (setting [21]) were 1.28 and 1.04, respectively. In assay [3], the activity remaining is 103% (inactive).

As for `COc1cc2c3cc1Oc1c(OC)c(OC)cc4c1[C@@H](Cc1cccc(c1)Oc1ccc(c(O)c1)C[C@@H]3N(C)CC2)N(C)CC4`, in assay [1], the parasite load remaining is 114% (inactive) and the viability was 67.7%. Also, in assay [2], the red/green cell ratio (normalised) is 1.03 (inactive). The normalised cell number in assay [2] (setting [20]) was found to be 0.83. In addition, the normalised cell number in [2] (setting [21]) worked out at 0.86. Further, the activity remaining in assay [3] was 112% (inactive).

Consider `CN1CC(CNC(=O)OCc2ccccc2)CC2c3cccc4c3c(cn4C)CC21` (centres undefined), for which the inhibition in [4] is -46%. In assay [5], this compound yielded a score of 1.1. In assay [6], this compound came in with a rescue above control of 11.5. For the same compound, the cytochrome c release ratio in [7] was found to be 0.97. In [8], this compound had an inhibition of aggregation of 12.2%. Besides, the glutamate uptake change in assay [9] was 5.85%. In addition, the aggregation suppression score in assay [10] was 1.13. In assay [2], the red/green cell ratio (normalised) was 0.64 (inactive). Besides, the normalised cell number in [2] (setting [20]) turned out to be 1.26; in assay [2] (setting [21]) it was 0.81. For the same compound, the activity remaining in [3] was 113% (inactive).

Regarding `C[C@]12CC[C@H](O)CC1=CCC1C2CC[C@]2(C)C(=O)CC[C@@H]12` (some centres undefined), the red/green cell ratio (normalised) in assay [2] is 0.71 (inactive). The normalised cell number turned out to be 1.37 in assay [2] (setting [20]) and 0.97 in assay [2] (setting [21]). The results for the fold change in assay [11] (stronger effect = lower value) and in assay [11] (setting [22]) were 0.933 (inactive) and 1.12, respectively. Also, the values for the cell count in assay [11] (setting [23]) and in [11] (setting [24]) were 7350 and 7880, respectively.

For the compound `Cc1cc(OC(=O)N2CCCCC2)c(C(C)C)cc1[N+](C)(C)C`, the red/green cell ratio (normalised) in assay [2] (setting [25]) was 0.97 (inactive). In addition, the figures for the normalised cell number in assay [2] (setting [20]) and in assay [2] (setting [21]) were 1.16 and 1.13, respectively. Besides, the activity remaining in assay [3] was 125% (inactive). The luciferase signal in assay [12] was 48 AU (inactive).

Turning to `OCC(O)[C@H]1O[C@@H]2O[C@H](C(Cl)(Cl)Cl)O[C@@H]2[C@H]1O` (some centres undefined), the red/green cell ratio (normalised) in [2] was 0.83 (inactive). Further, the results for the normalised cell number in assay [2] (setting [20]) and in [2] (setting [21]) were 1.02 and 0.85, respectively. In addition, the fold change is 0.871 (inactive) in [11] (stronger effect = lower value) and 0.819 in assay [11] (setting [22]). Further, the cell count in assay [11] (setting [23]) was 8180; in [11] (setting [24]) it was 9390.

As to `O=C(O)Cc1cnc[nH]1`, the period change in assay [13] was 0.01 h (inactive). In addition, the inhibition in assay [14] was -1% (inactive). In addition, in assay [15], the fluorescence ratio (interference) was 1 (inactive). In addition, the red/green cell ratio (normalised) in assay [2] (setting [25]) was 0.87 (inactive). For the same compound, the results for the normalised cell number in [2] (setting [20]) and in assay [2] (setting [21]) were 1.11 and 0.97, respectively. In addition, in assay [16], the remaining activity was 121% (inactive). Also, the fold change in assay [11] (stronger effect = lower value) was 0.943 (inactive); in [11] (setting [22]) it was 1.63. Besides, the cell count in [11] (setting [23]) was found to be 10100; in assay [11] (setting [24]), 10700. In addition, the outcome in [17] was inactive. Also, the z-score in assay [18] is -0.12 (inactive).

Consider `O=c1[nH]c(=O)n(Cl)c(=O)n1Cl`, for which the red/green cell ratio (normalised) in assay [2] is 1.21 (inactive). Moreover, the normalised cell number in [2] (setting [20]) was 0.87; in [2] (setting [21]), 1.05. Also, the fold change in assay [11] (stronger effect = lower value) was 0.959 (inactive); in [11] (setting [22]), 0.94. For the same compound, the cell count in assay [11] (setting [23]) amounted to 8550; in [11] (setting [24]), 8920.

Turning to `CC(C)(N)Cc1ccccc1`, the parasite load remaining in [1] was 7.56% (inactive). The viability in [1] stood at 113%. Further, in assay [2], the red/green cell ratio (normalised) was 0.91 (inactive). Also, the normalised cell number was found to be 1.06 in assay [2] (setting [20]) and 0.97 in assay [2] (setting [21]). The results for the fold change in assay [11] (stronger effect = lower value) and in [11] (setting [22]) were 0.89 (inactive) and 4.46, respectively. In addition, the cell count in [11] (setting [23]) is 11900; in [11] (setting [24]), 13300. The z-score was -0.229 (inactive) in [19] (MELAS cybrid survival, CellTiter-Glo 48 h, stronger effect = higher value) and -0.552 in [19] (Rieske KO mouse fibroblast survival, CellTiter-Glo 72 h). In addition, the luciferase signal in assay [12] is 64 AU (inactive).

Turning to `C=CCc1ccc(OC)cc1`, in assay [2], the red/green cell ratio (normalised) was 1.02 (inactive). Also, the normalised cell number in [2] (setting [20]) worked out at 0.96; in assay [2] (setting [21]) it was 0.99. Moreover, in [3], the activity remaining is 107% (inactive). Also, the luciferase signal in assay [12] is 52 AU (inactive).
